Test results reported in PubChem BioAssay (Tox21).
Inconclusive results are not listed. The source made the active and inactive calls. Calls follow the shape of the dose curve; as a rule, active = well fitted activation curve with a large enough effect in the repeat runs; inconclusive = weak or mixed curves; inactive = flat fitted curve, though single readings scatter.

experiment: A CellTox Green Cytotoxicity Assay to monitor cytotoxicity in HEK293 cells - 32 hour (AID 1224881); conditions: CellTox Green fluorescence; series mostly up to 76.8 µM; cytotoxicity increase: at the top concentration; also: nearly all actives have a fitted effect of over 40% in size
Excerpt: National Center for Advancing Translational Sciences [NCATS]
NIH Chemical Genomics Center [NCGC]
U.S. Environmental Protection Agency [EPA]
National Institutes of Environmental Health Sciences [NIEHS]
National Toxicology Program [NTP]
Cell-based models are critical for drug discovery. Determining the natural cytotoxic effects resulting from test compounds is an essential research activity. A CellTox Green Cytotoxicity Assay to monitor cytotoxicity in real time of continues cell culture during 40 hours of the compound treatment was used to screen Tox21 10K library compounds in Hek293 cells. CellTox Green Cytotoxicity Assay is a nonlytic, homogeneous, biofluorescent method to measure cytotoxicity in cell culture after experimental manipulation. The assay system uses a proprietary asymmetric cyanine dye that is excluded from viable cells but preferentially stains the dead cell's DNA. […] Viable cells produce no appreciable increases in fluorescence. Therefore, the fluorescence signal produced by the binding interaction with dead cell DNA is proportional to cytotoxicity.
The mixture of Hek293 cell suspension and reagents were dispensed at 600cells/6 ul/well in 1536-well tissue culture treated black solid bottom plates using a Multidrop dispenser. After the assay plates were incubated at a 37 C/5% CO2 incubator for 5 hours, 23 nL of compounds dissolved in DMSO, positive and negative controls was transferred to the assay plate by a pintool work station. The plates were incubated at 37 C for 40 hours. The fluorescence intensity were measured at 0h, 8h, 16h, 24h, 32h and 40h time points using ViewLux plate reader during compound treatment.
% is scaled to controls: 0 for no effect and ±100 for the full control effect; potency is read from the fitted curve at half-maximal effect.

SMILES | Potency | cytotoxicity increase
CC(=O)OCC(=O)[C@@]12OC(C)(C)O[C@@H]1C[C@H]1[C@@H]3C[C@H](F)C4=CC(=O)C=C[C@]4(C)[C@@]3(F)[C@@H](O)C[C@@]12C | 26.8 µM (active) | –
OCC1CC=CCC1 (stereo not given) | – | -17.5% (inactive)
C=C(C)C(=O)OCCOC(=O)CC(C)=O | – | -7.79% (inactive)
O=C(O)c1cccnc1C(=O)O | – | 9.07% (inactive)
Nc1c(I)cc(I)c(C(=O)N(CCC(=O)O)c2ccccc2)c1I | – | -19.7% [at 35.3 µM] (inactive)
Nc1ccc(C(=O)OCCCOC(=O)c2ccc(N)cc2)cc1 | – | 1.39% (inactive)
CCCCCCCCCOC(C)=O | – | -1.8% (inactive)
CCCCCCOC(=O)C(C)C | – | 11.1% (inactive)
CCC1(C)CC(=O)NC1=O (stereo not given) | – | -24.2% [at 35.3 µM] (inactive)
O=C(O)c1ccc(CO)o1 | – | -10.9% (inactive)
CN1Cc2cc(C(=O)N3CCC(C4CCNCC4)CC3)ccc2N[C@@H](CC(=O)O)C1=O | – | 2.87% [at 35.3 µM] (inactive)
OC(CCCN1CCCCC1)(c1ccccc1)c1ccccc1 | – | -1.35% [at 35.3 µM] (inactive)
COc1ccccc1N=Nc1c(S(=O)(=O)O)cc2cc(S(=O)(=O)O)cc(NC(C)=O)c2c1O | – | -24.5% (inactive)
C[Si](NC1CCCCC1)(NC1CCCCC1)NC1CCCCC1 | – | -3.04% (inactive)
C[Si]1(C)O[Si](C)(C)O[Si](C)(C)O1 | – | -3.19% (inactive)
O=Cc1c(Cl)cccc1Cl | – | -8.1% (inactive)
Oc1cc(O)c(Cl)cc1Cl | – | 4.57% (inactive)
CO[C@H]1C=CO[C@@]2(C)Oc3c(C)c(O)c4c(O)c(c5c(c4c3C2=O)=NC2(CCN(CC(C)C)CC2)N=5)NC(=O)/C(C)=C\C=C/[C@H](C)[C@H](O)[C@@H](C)[C@@H](O)[C@@H](C)[C@H](OC(C)=O)[C@@H]1C | – | -4.16% (inactive)
CCCOC(=O)c1ccc(N)cc1 | – | 0.852% [at 35.3 µM] (inactive)
CCC(=O)Oc1ccc(/C(CC)=C(\CC)c2ccc(OC(=O)CC)cc2)cc1 | – | -3.01% (inactive)

SMILES | Potency | cytotoxicity increase
CC(=O)CC(c1ccc([N+](=O)[O-])cc1)c1c(O)c2ccccc2oc1=O (stereo not given) | – | -5.86% [at 35.3 µM] (inactive)
CC(C)(O)c1ccccc1CC[C@@H](SCC1(CC(=O)O)CC1)c1cccc(/C=C/c2ccc3ccc(Cl)cc3n2)c1 | – | 11.7% [at 35.3 µM] (inactive)
CCCOCCOCCO | – | -3.35% (inactive)
CCc1cccc(N(C)C(N)=Nc2cccc3ccccc23)c1 | – | -7.72% [at 35.3 µM] (inactive)
CNC(=O)N(c1ccccc1)c1ccccc1 | – | 4.49% (inactive)
C[C@@H]1C[C@H]2[C@@H]3CCC4=CC(=O)C=C[C@]4(C)[C@@]3(F)[C@@H](O)C[C@]2(C)[C@H]1C(=O)CO | – | 18.2% [at 35.3 µM] (inactive)
CC(COc1ccc(C(C)(C)C)cc1)OS(=O)OCCCl (stereo not given) | – | 19.8% (inactive)
CCC(=O)OC/C=C/c1ccccc1 | – | -13.1% (inactive)
CN1CCCN=C1/C=C/c1cccs1 | – | -7.56% [at 35.3 µM] (inactive)
C[N+]1(C)CCC(=C(c2ccccc2)c2ccccc2)CC1 | – | 0.117% [at 35.3 µM] (inactive)
COc1cc2[nH]c(=O)[nH]c(=O)c2cc1OC | – | -0.585% [at 35.3 µM] (inactive)
CCCCCCCCSCCO | – | 3.79% (inactive)
Cc1ccccc1N1C(=O)c2cc(S(N)(=O)=O)c(Cl)cc2NC1C (stereo not given) | – | 0.0686% [at 35.3 µM] (inactive)
CCCCCCCC/C=C\CCCCCCCC(=O)OC | – | -1.19% (inactive)
CCCCOC(=O)CCS | – | -17.8% (inactive)
O=C(CCCCCCCCC#CI)Oc1ccccc1 | – | -6.38% [at 35.3 µM] (inactive)
O=C(O)Cc1ccc(-c2ccccc2)cc1 | – | -24.5% [at 35.3 µM] (inactive)
CC(C)C(=O)O | – | -14.1% (inactive)
CCCCC(CC)C(=O)OCCOCCOCCOCCOC(=O)C(CC)CCCC (stereo not given) | – | 2.56% (inactive)
COCCOC(=O)C1=C(C)NC(C)=C(C(=O)OC/C=C/c2ccccc2)C1c1cccc([N+](=O)[O-])c1 (stereo not given) | – | -1.88% [at 35.3 µM] (inactive)
